Test results taken from PubChem BioAssay AID602393 (Broad Institute, 2012).
In all, about 350,000 compounds went through this assay and about 7,000 (2%) were called active. No stated cut-off is given here; in the data, active means activation above about 40%; inconclusive means no clear call, values can overlap the other calls; inactive means below that. The entries come from a sample that favours actives as a whole.

Assay: raisers of Bmi1 knock-in reporter signal – mouse ES cells, Bmi1 luciferase knock-in, single point, esBAF inhibitor project, primary screen (AID 602393);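 further: 0% = median of the plate's neutral control wells and 100% = double that signal; a rise in the Bmi1 reporter signal indicates esBAF inhibition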
Settings: 24 h, at 12.5 µM, stronger effect = higher value, 100% = twice the neutral-well signal

Reporter increase, active:
O=C(NCCc1ccccc1)c1cccc(NC(=O)c2ccccc2)c1 42.6%
O=C(c1ccc(Cl)cc1)c1cnc(Nc2ccccc2)s1 70%
CCCOC1CCCN(C(=O)c2cc(COc3cncc(Cl)c3)on2)C1 (stereo not drawn) 66.1%
O=C(CSCc1ccc(Cl)cc1)N1CCCCC1 47.9%
O=C(Nc1ccc(N2CCOCC2)cc1)c1ccc(-c2ccccc2[N+](=O)[O-])o1 22.9%
O=C(COc1cccnc1[N+](=O)[O-])Nc1ccc(Cl)cc1F 43.4%
CC(C)Cc1ccc(-c2cc3nc(NCc4cccc(Cl)c4)ccn3n2)cc1 79.4%
Cc1cc(OCc2cc(C(=O)NCc3cc(C(C)C)no3)no2)cc(C)c1Cl 81.9%
Cc1csc(NC(=O)Nc2ccccc2[N+](=O)[O-])n1 60.4%
COc1ccc2[nH]cc(CCN3C(=O)c4ccc(C(=O)O)cc4C3=O)c2c1 77%
NS(=O)(=O)c1ccc(Nc2nc(-c3ccccc3)cs2)cc1 47.4%
COc1ccc(/C=N/OCc2ccccc2C#N)c(OC)c1 82.2%
COc1cc2ccccc2cc1C(=O)Nc1ccncc1 60%
CS(=O)(=O)Nc1ccc(C2=NN(S(C)(=O)=O)C(c3cccs3)C2)cc1 (stereo not drawn) 58.2%
Cc1cccc(NC(=O)Cc2ccc(Br)cc2)n1 44.9%
CCOC(=O)c1c(C)nc(-c2ccccc2)nc1NC(=O)C(C)C 42.3%

Reporter increase, inactive:
C[C@H](CO)N1C[C@H](C)[C@H](CN(C)C(=O)CCC(F)(F)F)OCCCC[C@H](C)Oc2ccc(NS(=O)(=O)c3ccc(F)cc3)cc2C1=O -0.446%
COC(=O)C[C@@H]1CC[C@@H]2[C@@H](COc3ccc(NC(=O)C4CCOCC4)cc3C(=O)N2C)O1 1.18%
COc1ccc(NC(=O)N(C)C[C@@H]2Oc3ncc(-c4ccc(C#N)cc4)cc3C(=O)N([C@@H](C)CO)C[C@H]2C)cc1 -0.692%
C[C@@H]1CN([C@H](C)CO)C(=O)c2cc(-c3ccncc3)cnc2O[C@@H]1CN(C)C(=O)Cc1cccnc1 -2.67%
COc1ccc(C(=O)OCC(=O)Nc2cc(C)on2)cc1F 0.512%
CCC(=O)Nc1ccc(C(=O)Nc2cc(C)on2)cc1 15.4%
COC(=O)c1ccc(/C=C/c2c(-c3ccc(OC)cc3)sc3ccccc23)cc1 0.121%
O=C(C[C@@H]1CC[C@@H]2[C@H](COC[C@@H](O)CN2Cc2cc(F)cc(F)c2)O1)NCc1cccc(F)c1 4.76%
C[C@@H]1CN([C@@H](C)CO)C(=O)c2cc(NC(=O)C3CCCCC3)ccc2O[C@@H](C)CCCCO[C@H]1CN(C)C(=O)Nc1ccc2c(c1)OCO2 7.74%
O=C(Nc1n[nH]c(C(F)(F)F)n1)c1cccs1 -2.17%
COc1ccc2cc(C(=O)O)n(CC(=O)c3ccccc3)c2c1 -1.55%
COc1ccc(S(=O)(=O)N(C)C[C@@H]2OCCCC[C@@H](C)Oc3ccc(N(C)C)cc3C(=O)N([C@@H](C)CO)C[C@@H]2C)cc1 -1.73%
C[C@@H](NC(=O)[C@@H]1[C@@H](CO)[C@@H]2Cn3c(ccc(C4=CCCCC4)c3=O)[C@@H]2N1C)c1ccccc1 1.48%
Cc1nn(Cc2ccc(Cl)c(Cl)c2)c(C)c1NC(=O)c1cc(C2CC2)on1 7.59%
COc1ccc2oc(=O)cc(-c3cc4ccccc4o3)c2c1 -2.86%
O=C(NCC[C@H]1CC[C@H](NS(=O)(=O)c2ccccc2)[C@H](CO)O1)c1cc(Cl)cc(Cl)c1 1.99%
COc1ccccc1C(=O)NC(=S)Nc1ccc(N2CCOCC2)cc1 25.5%
O=C(CN1CCOCC1)N[C@@H]1CC[C@@H](CCNC(=O)C2CCCCC2)O[C@@H]1CO 0.276%
COCC#Cc1ccc2c(c1)O[C@H](CN(C)C(=O)C1CCOCC1)[C@@H](C)CN([C@@H](C)CO)S2(=O)=O 5.12%
COc1ccc(Nc2cc(Sc3ccc(OC)cc3)ncn2)cc1 13.3%
C[C@@H]1CN([C@H](C)CO)C(=O)c2cccc(NS(=O)(=O)c3ccc(F)cc3)c2O[C@@H]1CN(C)S(=O)(=O)c1ccc(Cl)cc1 0.559%
O=c1cc(CCl)nc2scc(-c3ccccc3)n12 -3.84%
O=C(C[C@H]1C[C@@H]2c3cc(NC(=O)CC4CC4)ccc3O[C@@H]2[C@H](CO)O1)NCc1ccccn1 0.771%
O=C(NC1CCCCC1)c1cc(C2CC2)on1 -10.1%
CS(=O)(=O)N1C[C@@H](O)COC[C@@H]2O[C@H](CC(=O)NC3Cc4ccccc4C3)CC[C@H]21 -3.82%
CO[C@@H]1CN(C)C(=O)c2cc(NC(=O)C3CC3)ccc2OC[C@H](C)N(Cc2ccc(F)cc2)C[C@@H]1C -2.84%
COCC(=O)Nc1ccc2c(c1)C(=O)N(C)[C@@H]1CC[C@@H](CC(=O)NCCCN(C)C)O[C@@H]1CO2 12.8%
Cc1ccccc1C(=O)Nc1ccccc1Sc1ccccc1 -8.84%
C[C@H](CO)N1C[C@H](C)[C@H](CN(C)C(=O)Nc2ccc(C(F)(F)F)cc2)Oc2ccc(NS(=O)(=O)c3ccccc3)cc2CC1=O -4.41%
COc1ccccc1/C=C/C(=O)NC1CC2CCC1C2 (stereo not drawn) 28.1%
CO[C@@H](CN(C)C(=O)c1cnccn1)[C@@H](C)CN([C@@H](C)CO)S(=O)(=O)c1ccc(Cl)cc1 0.654%
CCC(=O)N(C)C[C@@H]1Oc2ncc(/C=C/c3ccccc3)cc2C(=O)N([C@@H](C)CO)C[C@H]1C -3.12%
C[C@@H]1CN([C@@H](C)CO)C(=O)c2cc(NC(=O)c3ccncc3)ccc2O[C@@H]1CN(C)S(C)(=O)=O 0.579%
CO[C@@H]1CC[C@H]2CCN(C)C(=O)C[C@@H](c3ccccc3)CN(C)C(=O)c3cc(C#N)ccc3OC[C@@H]1O2 3.4%
C[C@@H]1CN([C@@H](C)CO)C(=O)c2cc(-c3ccc(C#N)cc3)cnc2O[C@H]1CN(C)C(=O)CN(C)C 0.919%
COc1cc(C=O)c(Br)cc1OCC(=O)NCc1ccccc1 0.717%
O=C(C[C@@H]1CC[C@@H](NC(=O)c2cccnc2)[C@H](CO)O1)NCCN1CCCCC1 -6.27%
CC(OC(=O)CN1C(=O)COc2ccccc21)C(=O)NCc1ccc(F)cc1 (stereo not drawn) -4.32%
C[C@H](CO)N1C[C@H](C)[C@H](CN(C)S(=O)(=O)c2ccccc2)Oc2ccc(NC(=O)Cn3cnnn3)cc2C1=O 2.23%
CN1c2ccc(Br)cc2[C@H]2[C@H](CCN2S(=O)(=O)c2ccccc2)[C@@H]1CO 1.11%
C=CCn1c(SCn2nnc3ccccc3c2=O)nnc1-c1ccc(Cl)cc1 -8.46%
Cc1ccc(NC(=O)CN2CCc3ccccc3C2)cc1C 8.63%
C[C@@H]1CN([C@@H](C)CO)S(=O)(=O)c2ccc(C#CC3CCCC3)cc2O[C@H]1CN(C)S(C)(=O)=O 20.1%
Cn1c(SCC(=O)Nc2nccs2)nnc1-c1cccnc1 -5.27%
O=C(O)c1cc([N+](=O)[O-])c(Nc2cccc3ccccc23)c([N+](=O)[O-])c1 15.6%
CO[C@@H]1CN(C)C(=O)c2cc(NC(=O)C3CCCCC3)ccc2OC[C@@H](C)N(C(=O)Nc2ccc(C(F)(F)F)cc2)C[C@H]1C 9.31%
C/C=C/c1cnc2c(c1)C(=O)N([C@H](C)CO)C[C@@H](C)[C@H](CN(C)Cc1cccc(C(=O)O)c1)O2 -4.01%
C/C=C/c1cnc2c(c1)C(=O)N([C@@H](C)CO)C[C@H](C)[C@H](CN(C)C(=O)CN1CCOCC1)O2 1.11%
C[C@@H]1CN([C@H](C)CO)C(=O)c2cc(NS(=O)(=O)c3ccc(Cl)cc3)ccc2O[C@@H]1CN(C)CC1CCCCC1 5.96%
COC(=O)c1c(-c2ccc(C)cc2)csc1N 0.96%
CCCNC(=O)Nc1ccc2c(c1)C(=O)N(C)C[C@@H](OC)[C@H](C)CN(C(=O)C1CCCCC1)[C@H](C)CO2 5.09%
COc1cccc(-c2ccc3n(c2=O)C[C@H]2[C@H](CO)[C@@H](C(=O)NC4CCCC4)[C@@H]3N2C)c1 3.16%
COc1ccc(NC(=O)Nc2ccc3c(c2)C(=O)N([C@H](C)CO)C[C@H](C)[C@@H](CN(C)Cc2ccccc2)OCCCC[C@H](C)O3)cc1 3.05%
O=C(N[C@H]1CC[C@@H](CCNS(=O)(=O)c2cccc(Cl)c2)O[C@@H]1CO)c1ccncc1 0.826%
COCC(=O)N1C[C@H]2[C@@H](c3ccccc31)[C@@H](CO)N2Cc1ccccc1 -3.85%
Clc1ccccc1-c1cc(COc2ccc3ccccc3c2)no1 9.3%
O=C(NCCCc1ccccc1)c1cc(COc2c(F)cccc2F)on1 17.5%
COc1ccc(C2=NN(C(=O)CSc3nc(=O)n4ccc(C)cc4n3)C(c3ccc(C)cc3)C2)cc1 (stereo not drawn) 9.03%
C[C@@H]1CN([C@H](C)CO)C(=O)c2cc(-c3cccc(F)c3)cnc2O[C@@H]1CN(C)C -2.09%
CN(C)CC(=O)Nc1ccc2c(c1)[C@H]1C[C@@H](CC(=O)NCc3ccc(-c4ccccc4)cc3)O[C@H](CO)[C@H]1O2 4.03%
O=C(NNC(=O)c1ccc2ccccc2c1)c1ccc(Cl)cc1 -2.35%
COc1ccc2c(Cl)c(-c3nnco3)sc2c1 8.57%
CCC(=O)Nc1ccc(C(=O)NNC(=O)c2ccc(Cl)cc2)cc1 -4.4%
CN(C)c1cc[n+](Cc2ccccc2)cc1 12.9%
C[C@@H]1CN([C@@H](C)CO)C(=O)c2cc(C#CCN(C)C)cnc2O[C@@H]1CN(C)Cc1ccccn1 -9.33%
C[C@@H]1CCCCO[C@@H](CN(C)Cc2ccncc2)[C@H](C)CN([C@H](C)CO)C(=O)c2cc(N(C)C)ccc2O1 -12.3%
C[C@H](CO)N1C[C@H](C)[C@@H](CN(C)C)OCCCC[C@H](C)Oc2ccc(NC(=O)C3CCCCC3)cc2C1=O -0.46%
